# Measurements reported in PubChem BioAssay.
# Results with a measured potency or affinity are listed apart. Results filed as inconclusive are left out. Active and inactive are the calls of the source. No rule for the calls is given here.
# Assay: IGROV1 ovarian cancer cell cytotoxicity, dose response, PAX8 inhibitor project, plate reader, dry powder samples (AID 743043);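 also: more negative means fewer viable cells or more cytotoxicity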
# Conditions: series mostly up to 35 µM
row,SMILES,outcome
1,C[C@@H]1CCCCO[C@H](CN(C)S(=O)(=O)c2ccc(F)cc2)[C@H](C)CN([C@@H](C)CO)C(=O)c2cc(NS(=O)(=O)c3ccc(Cl)cc3)ccc2O1,inactive
2,C[C@H](CO)N1C[C@H](C)[C@@H](CN(C)S(=O)(=O)c2ccc(-c3ccccc3)cc2)OCc2cn(nn2)CCCC1=O,inactive
3,C[C@@H]1CN([C@H](C)CO)C(=O)c2cc(NC(=O)Nc3ccccc3)ccc2O[C@@H](C)CCCCO[C@@H]1CN(C)Cc1ccc(Cl)c(Cl)c1,inactive
4,C[C@@H]1CN([C@H](C)CO)C(=O)c2cc(NS(=O)(=O)c3ccc(F)cc3)ccc2O[C@@H](C)CCCCO[C@@H]1CN(C)Cc1ccccc1,inactive
5,C[C@@H]1CN([C@@H](C)CO)C(=O)Cc2cc(NC(=O)CCCCCC(=O)Nc3ccccc3N)ccc2O[C@@H]1CN(C)Cc1ccc(C(F)(F)F)cc1,inactive
6,C[C@@H]1CN([C@H](C)CO)C(=O)c2cc(NC(=O)Nc3ccc(F)cc3)ccc2O[C@@H](C)CCCCO[C@H]1CN(C)Cc1ccc(C(F)(F)F)cc1,inactive
7,O=C(Nc1ccc(F)cc1)N1CC(=O)N2[C@@H](CO)[C@H](c3ccc(-c4ccc(F)cc4)cc3)[C@@H]2C1,inactive
8,COc1ccc(S(=O)(=O)Nc2ccc3c(c2)C(=O)N([C@@H](C)CO)C[C@H](C)[C@@H](CN(C)C(=O)Nc2ccc(F)cc2)OCCCC[C@H](C)O3)cc1,inactive
9,COc1ccccc1C#Cc1ccc2c(c1)O[C@@H](CN(C)Cc1ccncc1)[C@H](C)CN([C@@H](C)CO)S2(=O)=O,inactive
10,C[C@@H]1CCCCO[C@H](CN(C)Cc2ccc(Cl)c(Cl)c2)[C@@H](C)CN([C@@H](C)CO)C(=O)c2cc(NC(=O)Nc3ccccc3)ccc2O1,inactive
11,C[C@@H]1CN([C@@H](C)CO)S(=O)(=O)c2ccc(C#Cc3ccncc3)cc2O[C@H]1CN(C)C(=O)Nc1ccc2c(c1)OCO2,inactive
12,C[C@@H]1CN([C@H](C)CO)C(=O)c2cc(NC(=O)Nc3ccc(F)cc3)ccc2O[C@@H](C)CCCCO[C@@H]1CN(C)Cc1ccc(C(F)(F)F)cc1,inactive
13,C[C@H](CO)N1C[C@H](C)[C@@H](CN(C)C(=O)c2ccc3c(c2)OCO3)Oc2cc(C#Cc3ccccc3F)ccc2S1(=O)=O,inactive
14,CCCC#Cc1ccc([C@@H]2[C@@H](C#N)N(C(=O)C3CCCCC3)[C@H]2CO)cc1,inactive
15,C[C@H]1CN([C@@H](C)CO)C(=O)Cc2cc(NC(=O)NC3CCCCC3)ccc2O[C@@H]1CN(C)Cc1ccc(-c2ccccc2)cc1,inactive

# Assay: NIH:OVCAR-3 ovarian cancer cell cytotoxicity, dose response, PAX8 inhibitor project, plate reader, dry powder samples (AID 743044)
# Conditions: NIH:OVCAR-3 ovarian cancer cell viability; max activity: at 35 µM, stronger effect = lower value unless noted; series mostly up to 50 µM
row,SMILES,max activity
1,C[C@@H]1CCCCO[C@H](CN(C)S(=O)(=O)c2ccc(F)cc2)[C@H](C)CN([C@@H](C)CO)C(=O)c2cc(NS(=O)(=O)c3ccc(Cl)cc3)ccc2O1,-28.2% (inactive)
2,C[C@H](CO)N1C[C@H](C)[C@@H](CN(C)S(=O)(=O)c2ccc(-c3ccccc3)cc2)OCc2cn(nn2)CCCC1=O,-33.1% (inactive)
3,COc1ccc(S(=O)(=O)Nc2ccc3c(c2)C(=O)N([C@@H](C)CO)C[C@H](C)[C@@H](CN(C)C(=O)Nc2ccc(F)cc2)OCCCC[C@H](C)O3)cc1,-15.3% (inactive)
4,COc1ccccc1C#Cc1ccc2c(c1)O[C@@H](CN(C)Cc1ccncc1)[C@H](C)CN([C@@H](C)CO)S2(=O)=O,"20.3% [at 8 µM, stronger effect = lower value] (inactive)"
5,C[C@@H]1CCCCO[C@H](CN(C)Cc2ccc(Cl)c(Cl)c2)[C@@H](C)CN([C@@H](C)CO)C(=O)c2cc(NC(=O)Nc3ccccc3)ccc2O1,"15.8% [at 0.26 µM, stronger effect = lower value] (inactive)"
6,C[C@H](CO)N1C[C@H](C)[C@@H](CN(C)C(=O)c2ccc3c(c2)OCO3)Oc2cc(C#Cc3ccccc3F)ccc2S1(=O)=O,-4.28% (inactive)
7,C[C@H]1CCCCO[C@H](CN(C)C(=O)Nc2cccc3ccccc23)[C@@H](C)CN([C@@H](C)CO)C(=O)c2cc(NS(=O)(=O)c3ccc(Cl)cc3)ccc2O1,-25.9% (inactive)
8,C[C@H]1CN([C@@H](C)CO)C(=O)Cc2cc(NC(=O)NC3CCCCC3)ccc2O[C@@H]1CN(C)Cc1ccc(-c2ccccc2)cc1,"18.6% [at 1 µM, stronger effect = lower value] (inactive)"

# Assay: IOSE-T80 ovarian epithelial cell cytotoxicity, dose response, cytotoxicity control for PAX8 inhibitor project, plate reader, dry powder samples (AID 743045);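 also: 0% = neutral control median and -100% = positive control median; more negative values mean more cell killing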
# Conditions: IOSE-T80 ovarian epithelial cells; series mostly up to 35 µM
row,SMILES,outcome
1,C[C@@H]1CCCCO[C@H](CN(C)S(=O)(=O)c2ccc(F)cc2)[C@H](C)CN([C@@H](C)CO)C(=O)c2cc(NS(=O)(=O)c3ccc(Cl)cc3)ccc2O1,inactive
2,COc1ccccc1C#Cc1ccc2c(c1)O[C@@H](CN(C)Cc1ccncc1)[C@H](C)CN([C@H](C)CO)S2(=O)=O,inactive
3,COc1cccc(-c2ccc3c(c2)[C@H]2[C@H](CCN2S(=O)(=O)c2ccccc2F)[C@@H](CO)N3)c1,inactive
4,C[C@H](CO)N1C[C@H](C)[C@@H](CN(C)S(=O)(=O)c2ccc(-c3ccccc3)cc2)OCc2cn(nn2)CCCC1=O,inactive
5,C[C@@H]1CCCCO[C@@H](CN(C)Cc2ccc(Cl)c(Cl)c2)[C@@H](C)CN([C@@H](C)CO)C(=O)c2cc(NC(=O)Nc3ccccc3)ccc2O1,inactive
6,C[C@@H]1CCCCO[C@H](CN(C)C(=O)Nc2cccc3ccccc23)[C@H](C)CN([C@@H](C)CO)C(=O)c2cc(NS(=O)(=O)c3ccc(Cl)cc3)ccc2O1,inactive
7,C[C@@H]1CN([C@H](C)CO)C(=O)c2cc(NS(=O)(=O)c3ccc(F)cc3)ccc2O[C@@H](C)CCCCO[C@@H]1CN(C)Cc1ccccc1,inactive
8,C[C@@H]1CN([C@@H](C)CO)C(=O)Cc2cc(NC(=O)CCCCCC(=O)Nc3ccccc3N)ccc2O[C@@H]1CN(C)Cc1ccc(C(F)(F)F)cc1,inactive
9,C[C@@H]1CN([C@H](C)CO)C(=O)c2cc(NC(=O)Nc3ccc(F)cc3)ccc2O[C@@H](C)CCCCO[C@H]1CN(C)Cc1ccc(C(F)(F)F)cc1,inactive
10,C[C@@H]1CCCCO[C@H](CN(C)Cc2ccc(C(F)(F)F)cc2)[C@@H](C)CN([C@@H](C)CO)C(=O)c2cc(NC(=O)Nc3ccc(F)cc3)ccc2O1,inactive
11,COc1ccc(S(=O)(=O)N(C)C[C@@H]2OCCCC[C@H](C)Oc3ccc(NS(=O)(=O)c4ccccc4)cc3C(=O)N([C@H](C)CO)C[C@H]2C)cc1,inactive
12,C[C@@H]1CN([C@H](C)CO)C(=O)c2cc(NS(=O)(=O)c3ccc(Cl)cc3)ccc2O[C@@H](C)CCCCO[C@H]1CN(C)C(=O)Nc1ccc(C(F)(F)F)cc1,inactive
13,COc1ccc(S(=O)(=O)Nc2ccc3c(c2)C(=O)N([C@@H](C)CO)C[C@H](C)[C@@H](CN(C)C(=O)Nc2ccc(F)cc2)OCCCC[C@H](C)O3)cc1,inactive
14,COc1ccccc1C#Cc1ccc2c(c1)O[C@@H](CN(C)Cc1ccncc1)[C@H](C)CN([C@@H](C)CO)S2(=O)=O,inactive
15,COc1ccc(CN(C)C[C@H]2OCCCC[C@H](C)Oc3ccc(NC(=O)Nc4ccc(C(F)(F)F)cc4)cc3C(=O)N([C@H](C)CO)C[C@H]2C)cc1,inactive
16,C[C@@H]1CCCCO[C@H](CN(C)Cc2ccc(Cl)c(Cl)c2)[C@@H](C)CN([C@@H](C)CO)C(=O)c2cc(NC(=O)Nc3ccccc3)ccc2O1,inactive
17,C[C@@H]1CCCCO[C@H](CN(C)Cc2ccc(C(F)(F)F)cc2)[C@@H](C)CN([C@@H](C)CO)C(=O)c2cc(NC(=O)Cc3ccccc3)ccc2O1,inactive
18,CN1c2ccc(-c3cccc(C#N)c3)cc2[C@H]2[C@H](CCN2S(=O)(=O)c2ccccc2F)[C@H]1CO,inactive
19,C[C@@H]1CN([C@H](C)CO)C(=O)c2cc(NC(=O)Nc3ccc(F)cc3)ccc2O[C@@H](C)CCCCO[C@@H]1CN(C)Cc1ccc(C(F)(F)F)cc1,inactive
20,C[C@H](CO)N1C[C@H](C)[C@@H](CN(C)C(=O)c2ccc3c(c2)OCO3)Oc2cc(C#Cc3ccccc3F)ccc2S1(=O)=O,inactive
21,C[C@H]1CCCCO[C@H](CN(C)C(=O)Nc2cccc3ccccc23)[C@@H](C)CN([C@@H](C)CO)C(=O)c2cc(NS(=O)(=O)c3ccc(Cl)cc3)ccc2O1,inactive
22,CCCC#Cc1ccc([C@@H]2[C@@H](C#N)N(C(=O)C3CCCCC3)[C@H]2CO)cc1,inactive
23,C[C@H]1CN([C@@H](C)CO)C(=O)Cc2cc(NC(=O)NC3CCCCC3)ccc2O[C@@H]1CN(C)Cc1ccc(-c2ccccc2)cc1,inactive
